In assay [1] the target is Tyrosine-protein kinase SYK (Homo sapiens) (UniProt P43405). As to conditions: at 10 µM.
Assay [2] addresses T1, Mitogen-activated protein kinase kinase kinase 7 (Homo sapiens) (UniProt O43318).
T1 sequence (whole entry): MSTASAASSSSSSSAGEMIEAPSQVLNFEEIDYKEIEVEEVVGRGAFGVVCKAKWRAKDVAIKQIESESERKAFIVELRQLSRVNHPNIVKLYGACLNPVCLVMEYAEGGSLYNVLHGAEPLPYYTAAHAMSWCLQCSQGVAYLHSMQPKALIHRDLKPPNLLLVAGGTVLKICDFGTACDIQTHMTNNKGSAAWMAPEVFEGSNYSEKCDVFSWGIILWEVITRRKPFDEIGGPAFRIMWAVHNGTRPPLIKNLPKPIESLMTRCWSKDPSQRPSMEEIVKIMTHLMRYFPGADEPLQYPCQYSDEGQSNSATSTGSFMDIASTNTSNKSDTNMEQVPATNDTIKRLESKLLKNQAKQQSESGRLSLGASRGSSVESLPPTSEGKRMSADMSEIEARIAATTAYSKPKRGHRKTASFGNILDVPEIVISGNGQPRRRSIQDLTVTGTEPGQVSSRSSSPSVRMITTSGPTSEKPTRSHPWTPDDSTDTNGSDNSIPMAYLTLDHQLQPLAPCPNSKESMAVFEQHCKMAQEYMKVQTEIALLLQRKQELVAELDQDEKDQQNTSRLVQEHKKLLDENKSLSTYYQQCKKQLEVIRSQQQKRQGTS
Particulars: at 1 µM.

Assay [3] deals with T1, Mitogen-activated protein kinase kinase kinase 7 (Homo sapiens). Particulars: at 10 µM.
For assay [4], the target named is T2, Serine/threonine-protein kinase TAO1 (Homo sapiens) (UniProt Q7L7X3).
T2 sequence (whole entry): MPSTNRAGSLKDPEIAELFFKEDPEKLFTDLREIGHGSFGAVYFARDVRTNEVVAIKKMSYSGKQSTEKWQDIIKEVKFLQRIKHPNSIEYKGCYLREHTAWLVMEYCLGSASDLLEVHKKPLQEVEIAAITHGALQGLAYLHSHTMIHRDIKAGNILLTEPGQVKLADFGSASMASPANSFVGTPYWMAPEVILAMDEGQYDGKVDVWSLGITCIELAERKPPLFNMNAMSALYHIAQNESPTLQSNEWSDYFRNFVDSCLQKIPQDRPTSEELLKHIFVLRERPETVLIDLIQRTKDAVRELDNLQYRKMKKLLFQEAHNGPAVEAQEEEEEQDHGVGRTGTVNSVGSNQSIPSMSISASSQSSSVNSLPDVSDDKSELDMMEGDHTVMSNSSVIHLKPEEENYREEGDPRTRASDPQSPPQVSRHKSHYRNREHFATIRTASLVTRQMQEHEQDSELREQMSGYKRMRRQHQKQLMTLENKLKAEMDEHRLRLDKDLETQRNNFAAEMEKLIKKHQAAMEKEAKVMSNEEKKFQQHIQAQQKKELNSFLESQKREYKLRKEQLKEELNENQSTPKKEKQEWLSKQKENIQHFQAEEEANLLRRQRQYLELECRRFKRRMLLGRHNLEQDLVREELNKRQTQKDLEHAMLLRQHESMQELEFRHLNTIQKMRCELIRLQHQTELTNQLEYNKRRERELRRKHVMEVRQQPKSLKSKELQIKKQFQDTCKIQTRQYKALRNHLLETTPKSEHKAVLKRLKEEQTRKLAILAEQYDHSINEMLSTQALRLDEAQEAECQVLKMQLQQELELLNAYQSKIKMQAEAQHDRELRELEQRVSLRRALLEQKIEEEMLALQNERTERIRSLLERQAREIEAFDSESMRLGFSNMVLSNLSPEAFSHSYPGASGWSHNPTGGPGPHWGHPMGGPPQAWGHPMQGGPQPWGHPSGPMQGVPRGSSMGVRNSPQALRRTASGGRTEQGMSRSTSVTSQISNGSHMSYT
Particulars: at 1 µM.

Assay [5] deals with T2, Serine/threonine-protein kinase TAO1 (Homo sapiens). As to conditions: at 10 µM.
In assay [6] the target is T3, Serine/threonine-protein kinase TAO2 (Homo sapiens) (UniProt Q9UL54).
T3 sequence (whole entry): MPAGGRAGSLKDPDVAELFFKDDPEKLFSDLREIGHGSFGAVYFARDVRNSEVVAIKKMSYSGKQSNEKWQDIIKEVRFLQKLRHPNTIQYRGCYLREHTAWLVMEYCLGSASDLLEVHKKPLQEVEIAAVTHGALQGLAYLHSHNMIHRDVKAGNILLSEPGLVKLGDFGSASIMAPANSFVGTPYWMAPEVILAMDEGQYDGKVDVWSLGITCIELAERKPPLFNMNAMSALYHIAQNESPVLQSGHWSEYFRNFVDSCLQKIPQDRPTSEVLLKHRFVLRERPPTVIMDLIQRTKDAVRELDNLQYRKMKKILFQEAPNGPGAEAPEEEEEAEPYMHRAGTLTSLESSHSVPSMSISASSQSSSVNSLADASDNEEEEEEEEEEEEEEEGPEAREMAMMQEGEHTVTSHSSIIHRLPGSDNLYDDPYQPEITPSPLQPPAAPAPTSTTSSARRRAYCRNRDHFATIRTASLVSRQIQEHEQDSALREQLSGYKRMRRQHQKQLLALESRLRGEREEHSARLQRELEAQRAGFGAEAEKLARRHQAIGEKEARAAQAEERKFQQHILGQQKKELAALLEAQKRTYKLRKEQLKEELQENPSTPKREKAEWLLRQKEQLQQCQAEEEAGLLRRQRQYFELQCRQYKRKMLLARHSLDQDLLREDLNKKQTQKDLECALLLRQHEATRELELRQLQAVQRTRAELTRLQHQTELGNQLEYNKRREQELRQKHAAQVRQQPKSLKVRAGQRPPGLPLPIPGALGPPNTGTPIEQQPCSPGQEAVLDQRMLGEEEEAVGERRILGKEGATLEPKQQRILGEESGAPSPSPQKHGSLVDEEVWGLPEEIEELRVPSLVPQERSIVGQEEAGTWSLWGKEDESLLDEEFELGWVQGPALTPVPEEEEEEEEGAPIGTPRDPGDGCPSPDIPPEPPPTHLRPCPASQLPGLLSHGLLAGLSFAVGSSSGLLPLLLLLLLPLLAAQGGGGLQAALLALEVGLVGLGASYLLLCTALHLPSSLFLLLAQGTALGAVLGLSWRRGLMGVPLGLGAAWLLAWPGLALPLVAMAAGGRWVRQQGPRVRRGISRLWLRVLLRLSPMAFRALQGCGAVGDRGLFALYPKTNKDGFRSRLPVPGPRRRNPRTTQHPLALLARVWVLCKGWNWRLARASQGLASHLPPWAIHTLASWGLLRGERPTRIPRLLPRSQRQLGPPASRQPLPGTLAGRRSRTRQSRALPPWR
Particulars: at 1 µM.

Assay [7] concerns the target T3, Serine/threonine-protein kinase TAO2 (Homo sapiens). As to conditions: at 10 µM.
Assay [8] has as its target T4, Serine/threonine-protein kinase TAO3 (Homo sapiens) (UniProt Q9H2K8).
T4 sequence (whole entry): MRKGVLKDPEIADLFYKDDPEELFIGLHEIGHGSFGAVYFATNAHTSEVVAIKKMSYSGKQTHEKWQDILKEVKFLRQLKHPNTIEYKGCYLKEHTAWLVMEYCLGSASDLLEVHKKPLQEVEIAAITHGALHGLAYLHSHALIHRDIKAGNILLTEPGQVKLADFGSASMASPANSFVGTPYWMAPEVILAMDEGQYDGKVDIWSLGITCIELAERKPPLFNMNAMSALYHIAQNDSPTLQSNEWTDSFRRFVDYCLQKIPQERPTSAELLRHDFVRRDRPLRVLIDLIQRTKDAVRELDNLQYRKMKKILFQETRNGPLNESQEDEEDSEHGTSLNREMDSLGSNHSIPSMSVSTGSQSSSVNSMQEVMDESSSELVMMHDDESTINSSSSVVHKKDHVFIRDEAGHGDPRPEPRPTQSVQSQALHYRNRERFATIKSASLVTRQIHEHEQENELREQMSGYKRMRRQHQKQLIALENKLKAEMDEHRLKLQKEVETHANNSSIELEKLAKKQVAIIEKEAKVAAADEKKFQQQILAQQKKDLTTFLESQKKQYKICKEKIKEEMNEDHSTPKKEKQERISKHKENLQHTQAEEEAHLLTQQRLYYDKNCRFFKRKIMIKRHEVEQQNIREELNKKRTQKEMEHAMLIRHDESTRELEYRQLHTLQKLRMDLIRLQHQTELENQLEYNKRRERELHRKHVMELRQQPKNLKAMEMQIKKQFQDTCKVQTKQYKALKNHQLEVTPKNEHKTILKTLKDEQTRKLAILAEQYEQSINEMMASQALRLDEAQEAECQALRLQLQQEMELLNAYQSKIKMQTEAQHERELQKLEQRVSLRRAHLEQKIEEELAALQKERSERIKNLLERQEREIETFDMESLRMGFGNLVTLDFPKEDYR
Particulars: at 1 µM.

Assay [9] addresses T4, Serine/threonine-protein kinase TAO3 (Homo sapiens). As to conditions: at 10 µM.

The structures appear in SMILES notation.

`O=C(CCCc1ccc(-c2ccccc2F)cc1)Nc1ccc(O)cc1`: the residual activity in assay [1] was 79%; in assay [2], 93%; in [3], 92%; in [4], 103%; in [5], 95%; in assay [6], 105%. The residual activity in [7] was 102%; in [8], 100%; in assay [9] it was 94%.
